Compounds with a hit are over-represented: about 6% of the library has one in this group of screens.
VDR inh: inhibitors of human vitamin D receptor. P11473. VDR-SRC2-3 peptide fluorescence polarization, 2 h. Potency, µM, without a hit: max response, negative = inhibition, actives largely listed as inhibitors. 400,000 compounds, 0.93% hits. AID 504847
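Fluorescence polarization assay of small-molecule disruption of VDR binding to coregulator peptide SRC2-3. Compounds and controls pin-transferred, then read after 2 h incubation at ambient room temperature.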
Sfp PPTase inh: Sfp phosphopantetheinyl transferase inhibition | Biochemical Sfp PPTase activity, qHTS | Potency, µM, for the others: largest response in the series, negative = inhibition, hits mostly inhibitors | 310,000 compounds, 3.5% hits;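 note: the enzyme is Sfp with the accession as filed and its product quenches rhodamine fluorescence; 0% = enzyme reaction without inhibitor and -100% = no enzyme wells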
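After 15 min at room temperature with compound, 15 nM Sfp received 5 uM rhodamine-CoA plus 12.5 uM BHQ-2-ybbR (50 mM Hepes pH 7.6, 10 mM MgCl2). Rate came from the fluorescence difference over 30 min, ex 525/em 598 nm.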
Tau fluor cs: counter-screen for tau fibril formation inhibitors | tau K18 P301L Alexa594 fluorescence, heparin fibrillization | Potency, µM (titrated, usually from 57.7 µM), for the others: at the highest dose activity change, negative = decrease | 280,000 compounds, 0.93% hits; note: nearly all actives have a fitted effect of over 55% in size
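Human tau K18 P301L (15 uM unlabeled, 0.24 uM Alexa 594-labeled) in 100 mM sodium acetate pH 7 with 20 uM heparin, 6 hr at 37 C. ThT 30 uM added, 1 hr ambient; Alexa 594 FP and total fluorescence read at 555/632 nm.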
Tau FP inhib: blocks human tau fibril formation measured by polarization; K18 P301L tau heparin fibrillization, Alexa594 FP, 6 h; Potency, µM (series often up to 57.7 µM), inactives show at the top dose activity, negative = inhibition, usual class: inhibitors; 280,000 compounds, 0.39% hits; AID 1468; note: nearly all actives have a fitted effect of over 55% in size
Target sequence (P10636 561-689 P618L limits assumed): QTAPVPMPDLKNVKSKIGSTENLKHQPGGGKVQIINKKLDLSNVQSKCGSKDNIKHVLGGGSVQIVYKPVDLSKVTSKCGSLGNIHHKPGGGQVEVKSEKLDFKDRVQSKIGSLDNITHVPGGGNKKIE
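Human K18 P301L fragment (15 uM unlabeled plus 0.24 uM Alexa 594-labeled) in 100 mM sodium acetate pH 7 with compound, aggregation induced by 20 uM heparin for 6 hr at 37 C. ThT (30 uM) added for 1 hr, then Alexa 594 FP read.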
PLK1 PBD block: blocks phosphopeptide binding to human PLK1 polo-box domain | Plk1 PBD binding of FITC phosphopeptide, fluorescence polarization | Potency, µM, for inactives: max response, negative = inhibition, actives largely listed as inhibitors | 360,000 compounds, 2.8% hits | AID 720504; note: series mostly up to about 57 µM; nearly all actives have a fitted effect of over 65% in size
Tau ThT inhib: tau fibrillization inhibition (ThT binding) | P10636 | recombinant tau K18 P301L (four-repeat tau fragment), heparin-induced fibrillization, ThT fluorescence | Potency, µM (highest dose often 57.4 µM), without a hit: top-dose activity, negative = inhibition, usual class: inhibitors | 270,000 compounds, 2.1% hits | AID 1460; note: nearly all actives have a fitted effect of over 55% in size
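Heparin-induced (20 uM) aggregation of recombinant human K18 P301L tau, 15 uM unlabeled with 0.24 uM labeled, pH 7 acetate buffer, 6 hr at 37 C with compound. Fibrils quantified by 30 uM ThT fluorescence after 1 hr ambient incubation.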
An asterisk follows results filed as active; u = inconclusive; x = no result given; [ ] = dose if it differs, or a comment. Calls come from the whole dose curve; as a rule, active = well fitted curve in the direction sought with a large enough effect; inconclusive = small, poorly fitted or top-dose-only effect, or another doubt; inactive = no such curve, though single readings can be large; an effect the other way counts as inactive or inconclusive. Unless noted, % is set by controls: 0 for no effect and ±100 for the full control effect; potency is the fitted concentration of half-maximal effect.

SMILES | VDR inh | Sfp PPTase inh | Tau fluor cs | Tau FP inhib | PLK1 PBD block | Tau ThT inhib
COc1cccc(-c2cc(NCc3cccs3)ncn2)c1 | 0% | -20% | -23% | -12% | x | -13%
Cc1ccc(C)c(OCc2cc(C(=O)N3CCN(C4CCCCC4)CC3)no2)c1 | x | x | x | x | -8% | x
Cc1ccc(-c2ccc(/C=N/c3ncn[nH]3)o2)cc1Cl | -5% | 56µM* | 5% | 4% | -6% | -17%
CN(C)S(=O)(=O)c1ccc(C(=O)NCC2CC2(Cl)Cl)cc1 (stereo not given) | u | -1% | x | x | 24µM* | x
COC(=O)c1c(NC(=O)CN2CCN(C(=O)c3ccco3)CC2)c2c(C)cccc2n1C | -5% | 20µM* | -12% | -4% | -2% | -13%
CCOc1ccc(N=C2Sc3nc4ccc(C)cc4cc3CN2CCOC)cc1 | 3% | u | u | 7% | -7% | u
Oc1ccc(N=Cc2ccc(-c3cccs3)s2)cc1 | 79µM* | 32µM* | u | 14µM* | -3% | 7.9µM*
CCN(c1ccc(OC)cc1)S(=O)(=O)c1ccc2[nH]c(=O)ccc2c1 | 17% | x | -25% | -11% | x | u
O=C1NC(c2ccccc2O)Nc2ccccc21 (stereo not given) | 1% | 6% | x | x | -4% | x
CC(C)c1cccc2nc3c(c([Si](C)(C)C)c12)Cn1c-3cccc1=O | x | u | -14% | -10% | x | u
Cc1cc2nc(-c3cccc(NC(=O)c4cccc5ccccc45)c3)oc2cc1C | -21% | x | -24% | -11% | x | -6%
COc1ccccc1NC(=S)N(Cc1ccc(C(=O)O)cc1)Cc1ccc(OC)c(OC)c1 | -7% | -29% | -8% | 0% | -20% | -6%
CC1(C)Nc2ccc(O)cc2-c2c1ssc2=S | u | 45µM* | u | u | 27µM* | 11µM*
CCOC(=O)N1CC=C2C(C#N)=C(N)C(C#N)(C#N)[C@H](c3ccccc3OCC)[C@H]2C1 | u | 15% | 1% | 0% | -13% | -10%
Cc1cccc(N=C2Sc3nc4c(C)c(C)ccc4cc3CN2CCN2CCOCC2)c1 | -5% | u | -28% | 3% | -4% | u
O=C(NC(=S)Nc1ccc(N2CCOCC2)cc1)c1cccc(Cl)c1 | -25% | -3% | u | 9% | -13% | 13µM*
O=C(NC(=S)N1CCCc2ccccc21)c1ccc(Br)cc1 | -20% | 45µM* | u | -4% | u | u
Cc1cc(C)c2sc(N(Cc3cccnc3)C(=O)CCOc3ccccc3)nc2c1 | 8% | x | -17% | -16% | x | -11%
COC(=O)CC1Oc2ccccc2-n2cc(-c3ccc(F)cc3)nc21 (stereo not given) | 1% | x | u | -19% | x | -14%
Cn1c(=O)n2n(c1=O)[C@H]1[C@H](O)[C@H]3O[C@@H]3/C(=N/OCc3ccccc3)[C@@H]1CC2 | x | 12% | -9%[11.6 µM] | -11%[11.6 µM] | x | -7%[11.5 µM]
Cc1ccc(/C=N/Nc2ccc(F)cc2F)s1 | -3% | 4% | x | x | -6% | x
COc1cc(C=C2C(=O)c3ccccc3C2=O)cc(OC)c1 | u | -2% | u | 6% | 1.1µM* | x
O=C1CCCc2nc(N3CCN(c4ccccc4)CC3)ncc21 | -4% | 7% | 4% | 8% | 30µM* | u
COC(=O)c1cc2oc(C)cc2n1CC(=O)Nc1ccc(C)cc1C | 9% | x | -3% | 8% | x | -11%
CC1CCN(S(=O)(=O)c2ccc3nc(Nc4ccc(C#N)cc4)ccc3c2)CC1 | 10% | x | u | 14µM* | x | u
Cc1ccc(CNS(=O)(=O)c2cc(C(=O)Nc3cccc(C(F)(F)F)c3)ccc2F)cc1 | 8% | x | u | 14µM* | x | 22%
COc1cc(C(=O)N/C(=C\c2cn(C)c3ccccc23)C(=O)NCCCN2CCOCC2)cc(OC)c1OC | u | -1% | x | x | 17µM* | x

High-throughput results deposited in PubChem BioAssay by National Center for Advancing Translational Sciences (NCATS).
